# Screening data as filed in PubChem BioAssay.
# Hits are enriched below; roughly 3.6% of the tested compounds scored in any of these assays.
# HSP90 refold inh: HSP90 refolding inhibition in rabbit reticulocyte lysate | luciferase refolding luminescence, 3 h | inhibition, % at 5.6 µM | hit rate 0.91% among 290,000 | AID 1789;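 active = inhibition above the screen-wide mean plus 3 SD, computed separately per campaign, cut at about 16% in these data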;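 note: inhibitors lower the luminescence because luciferase stays unfolded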
# Peg3 promoter: Peg3 promoter activity inhibition | HeLa PEG-Prom luciferase reporter, luminescence, overnight | inhibition, % at 20 µM | AID 588405 | hit rate 1.7% among 360,000;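 active = inhibition of at least 50% at 20 µM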
# KKLEB tox: counter-screen for CF NF-kB inhibitors: cytotoxicity; AID 602141; activity change (cytotoxicity), % at 5 µM; KKLEB CF airway cells viability, ATPlite luminescence, overnight; hits give low values; cells stimulated with P. aeruginosa culture filtrate; hit rate 0.36% among 360,000;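 active = corrected activity change at or below -50% at 5 µM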
# CF NFkB block: inhibitors of cystic fibrosis induced NF-kB. KKLEB NF-kB-GFP reporter, PAF-induced, GFP fluorescence overnight. inhibition, % at 5 µM. AID 588850. hit rate 0.86% among 360,000;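 active = at least 50% inhibition at 5 µM, scaled per plate between neutral and stimulator controls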;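 note: PAF is a Pseudomonas aeruginosa culture filtrate used as stimulus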
# LGR2 antag: blocks bursicon-induced cAMP signaling via Drosophila LGR2; inhibition, % at 9.99 µM; hit rate 0.35% among 380,000; HEK293 LGR2, CRE-luciferase, bursicon-stimulated, 4 h; AID 720647;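 active = drop in luminescence signal, shown as inhibition above about 50% in the replicate tests, limit read from the data, passing the limit was not always enough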;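 note: agonist challenge used bursicon conditioned medium at about half maximal strength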
# Mdm2 MdmX PPI: inhibitors of human Mdm2/MdmX interaction | AID 485346 | inhibition, % at 8 µM | SaOS-2 split-luciferase Mdm2/MdmX complementation, luminescence | hit rate 3% among 330,000 | O15151+Q00987;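 active = inhibition of at least 50% at 8 µM in the primary screen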
# CF NFkB conf: CF NF-kB inhibition confirmation, single concentration. KKLEB CF airway cells, PAF-induced NF-kB-GFP fluorescence, overnight. hit rate 64% among 1,300. AID 602472. inhibition, % at 5 µM. shares compounds with CF NFkB block; in the data active = inhibition above about 40%;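 note: stimulus PAF is a Pseudomonas aeruginosa filtrate and not platelet activating factor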
# Hits are given with their value; . = inactive; ? = inconclusive; / = no result given.
SMILES,HSP90 refold inh,Peg3 promoter,KKLEB tox,CF NFkB block,LGR2 antag,Mdm2 MdmX PPI,CF NFkB conf
CCCC(=O)N1CCN(c2ccc(NC(=O)c3ccc([N+](=O)[O-])o3)cc2Cl)CC1,.,110.8,.,73.9,.,/,.
C=C(C)[C@@H]1C2=CC(C(=O)OC)=C(C[C@H](C(=C)C)[C@H]3O[C@H]3C3=C[C@H]1OC3=O)O2,/,103,.,69,/,/,.
O=C(NCCc1ccc(F)cc1)c1coc(=O)c(Br)c1,.,.,.,81,.,.,83
COc1ccc(-c2nc(N3CCOCC3)nc3n[nH]c(N)c23)cc1,.,.,.,68.7,/,.,56.3
CCCNC(=O)N(C)C[C@@H]1Oc2ncc(C3=CCCC3)cc2C(=O)N([C@@H](C)CO)C[C@@H]1C,/,/,/,/,.,/,/
CC(C)CC#Cc1cnc2c(c1)C(=O)N([C@H](C)CO)C[C@@H](C)[C@H](CN(C)Cc1ccccc1C(=O)O)O2,/,/,/,/,.,/,/
Clc1nc(Cl)c2ncn(-c3ccccc3)c2n1,/,81,.,76,.,/,.
CNC(=O)C[C@H]1CC[C@@H]2[C@H](COc3ccc(NC(=O)c4ccccc4Cl)cc3C(=O)N2C)O1,/,/,/,/,.,/,/
Cc1ccc(S(=O)(=O)N[C@H]2CC[C@@H](CC(=O)N3CCN(c4ccccc4)CC3)O[C@H]2CO)cc1,/,/,/,/,.,/,/
Cc1ccc2ccc(C(Nc3ccccc3)c3ccc(C(C)C)cc3)c(O)c2n1 (stereo unspecified),/,/,/,/,.,/,/
CCOc1ccc(CCN2C(=S)N([C@@H](CC(C)C)CN3CCCC3CN3C(=S)NC[C@@H]3CC(C)C)C[C@@H]2Cc2ccc(O)cc2)cc1 (stereo partly specified),/,.,.,53,.,/,63
Cc1ccc(-c2cc([C@H]3[C@H]4C=CC[C@@H](C)[C@@H]4C(=O)N3Cc3ccccc3)ccc2F)cc1,/,.,.,.,.,.,/
Nc1nc2ncc(CNc3ccc(C(=O)N[C@@H](CCC(=O)O)C(=O)O)cc3)nc2c(=O)[nH]1,.,.,.,.,/,.,/
c1cc(-c2cnc3cccnn23)c2cccnc2c1,/,.,.,75,/,/,51
C[C@H](CO)N1C[C@H](C)[C@H](CN(C)C(=O)c2ccncc2)OCCCC[C@H](C)Oc2ccc(NS(=O)(=O)c3cn(C)cn3)cc2C1=O,/,/,/,/,.,/,/
COc1ccc(C=C(C(C)=O)C(=O)c2ccccc2)cc1,/,.,.,.,.,/,/
CCN(C(=O)c1cc(S(=O)(=O)N2CCCCC2)c[nH]1)c1ccc(OC)cc1,.,.,.,50,.,.,46
Cc1cnc(C=O)c2cccc([N+](=O)[O-])c12,/,.,.,83,.,/,65
COc1ccc(NC(=O)Nc2ccc3c(c2)C(=O)N([C@@H](C)CO)C[C@@H](C)[C@@H](CN(C)C(=O)CCC(F)(F)F)OCCCC[C@@H](C)O3)cc1,/,/,/,/,.,/,/
CCCNC(=O)[C@@H]1[C@@H](CO)[C@@H]2Cn3c(ccc(C4=CCCC4)c3=O)[C@@H]2N1C(=O)CC1CC1,/,/,/,/,.,/,/
Cc1noc(C)c1NC(=O)Nc1ccc2c(c1)C(=O)N([C@@H](C)CO)C[C@@H](C)[C@@H](CN(C)C(=O)Nc1ccc3c(c1)OCO3)O2,/,/,/,/,.,/,/
CC(=O)N1[C@@H]2Cn3c(ccc(C4=CCCC4)c3=O)[C@H]1[C@@H](C(=O)NCc1ccccc1)[C@@H]2CO,/,/,/,/,.,/,/
CC(C)CNC(=O)COC(=O)c1c2c(nc3ccccc13)/C(=C\c1cccs1)CC2,/,.,.,.,/,/,/
O=C(NCCCSc1ccccc1)c1cc(Cl)ccc1O,.,.,.,58,.,.,76
COc1ccc(-c2cc(C(F)(F)F)nc(S(=O)(=O)CCCC(=O)Nc3cccnc3Cl)n2)cc1OC,.,106,.,93,?,/,88
O=C1/C(=C/c2cccnc2)CCc2c1[nH]c1ccccc21,.,.,.,70,.,.,84
